Test [1] addresses Progesterone receptor (Homo sapiens) (UniProt P06401). Briefly: qHTS assay to identify small molecule agonists of the progesterone receptor (PR) signaling pathway (AID 1346784; calls by dose curve; note: nearly all actives have a fitted effect of over 30% in size). The method in brief:
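PR-UAS-bla HEK 293T cells carrying a UAS-driven beta-lactamase reporter were seeded in medium with 2% charcoal-stripped FBS, preincubated 6 hr at 37C, then exposed to compounds in DMSO for 16 hr; agonism was read by LiveBLAzer B/G FRET fluorescence.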
Background: Quantitative high-throughput screening tests each substance at several concentrations.

Test [2] has the same target. As to the kind of experiment: qHTS assay to identify small molecule antagonists of the progesterone receptor (PR) signaling pathway (AID 1346795; active = well fitted inhibition curve with a large enough effect in the signal ratio in the repeat runs, not every such curve was filed as active; the % refers to the signal ratio). The method in brief: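 PR-UAS-bla HEK293T cells carrying a UAS-driven beta-lactamase reporter were plated in medium with 2% charcoal-stripped FBS and rested 6 hr at 37C. Compounds were added with 1 nM R5020 (final) for 16 hr, then FRET substrate loaded 2 hr at room temperature.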

A short description of test [3]: qHTS assay to identify small molecule antagonists of the progesterone receptor (PR) signaling pathway - cell viability counter screen (AID 1346798). Note: series mostly up to about 92 µM; nearly all actives have a fitted effect of over 50% in size. The method in brief: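 PR-UAS-bla HEK293T cells in medium with 2% charcoal-stripped FBS were treated with compounds plus R5020 for 16 hr at 37C. Cell viability was then read by CellTiter-Glo luminescence after 30 min at room temperature in the same wells.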

Test [4] in a line: qHTS assay to identify small molecule agonists of the progesterone receptor (PR) signaling pathway - cell viability counter screen (AID 1346799; calls by dose curve; note: nearly all actives have a fitted effect of over 45% in size). The method in brief: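 PR-UAS-bla HEK293T cells, 3,000 per well in medium with 2% charcoal-stripped FBS, were preincubated 6 hr at 37C, then exposed to compounds for 16 hr; viability was read as CellTiter-Glo luminescence after 30 min at room temperature.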

Test [5] in a line: qHTS assay to identify small molecule antagonists of the TGF-beta/Smad signaling pathway - cell viability counter screen (AID 1346824). Note: nearly all actives have a fitted effect of over 50% in size. An outline of the steps: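 Cytotoxicity counter-screen run in the same wells as the beta-lactamase Smad reporter read: CellTiter-Glo luminescence after 30 min at room temperature. HEK 293T SBE-bla cells had 5 hr compound exposure at 37 C with TGF-beta1 (0.25 ng/mL stock).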

The nature of test [6]: qHTS assay to identify small molecule agonists of the TGF-beta/Smad signaling pathway - cell viability counter screen (AID 1346829). Note: top concentration of the series differs between compounds; nearly all actives have a fitted effect of over 45% in size. The method in brief:
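SBE-bla HEK 293T cells plated overnight, compound exposure 5 hr at 37 C. Viability read in the same wells by CellTiter-Glo luminescence after 30 min at room temperature, following the beta-lactamase read.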

The nature of test [7]: qHTS assay to identify small molecule agonists of the TGF-beta/Smad signaling pathway (AID 1346859; active = well fitted activation curve with a large enough effect in the signal ratio in the repeat runs, not every such curve was filed as active; the % refers to the signal ratio; note: series mostly up to about 77 µM). The method in brief: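 HEK 293T cells stably carrying a beta-lactamase reporter driven by the Smad binding element were seeded overnight, exposed to DMSO-dissolved compounds for 5 hr at 37 C, 5% CO2, then loaded with FRET substrate for 2 hr at room temperature.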
The target of test [8] is Thyrotropin-releasing hormone receptor (Homo sapiens) (UniProt P34981). Briefly: qHTS assay to identify small molecule antagonists of the thyrotropin-releasing hormone receptor (TRHR) signaling pathway (AID 1346877; active = well fitted inhibition curve with a large enough effect in the repeat runs, not every such curve was filed as active; note: series mostly up to about 51 µM). The method in brief:
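HEK293/TRHR cells, 18 h, 37 °C; Ca2+ dye 2 h; cpd 5 min RT; TRH 1 nM final; fluorescence read 3 min, 1 s intervals; 15 concs, triplicate.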

For test [9] the target is unchanged. Briefly: qHTS assay to identify small molecule agonists of the thyrotropin-releasing hormone receptor (TRHR) signaling pathway (AID 1346891; calls by dose curve; note: series mostly up to about 58 µM). The method in brief:
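TRHR-expressing HEK293 cells were plated 18 h at 37 °C/5% CO2, loaded with calcium dye 2 h at 37 °C, then given compound in DMSO; fluorescence was read kinetically for 3 min at 1 s intervals.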

Test [10] is described as follows: Human pregnane X receptor (PXR) small molecule agonists, qHTS cell viability counter screen (AID 1346977). Note: nearly all actives have a fitted effect of over 50% in size. The method in brief:
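PXR-Luc HepG2 cells in medium with 5% charcoal-stripped FBS were pre-incubated 5hr, then exposed to compounds for 24hr at 37C. Viability was read in the same wells by CellTiter-Fluor fluorescence, reagent added after 23hr with a 1hr incubation.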

The nature of test [11]: Caspase-3/7 induction in HepG2 cells by small molecules, qHTS assay (AID 1346978). Note: nearly all actives have a fitted effect of over 15% in size. An outline of the steps: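 Caspase-3/7 induction was measured by Caspase-Glo 3/7 luminescence (30 min, room temperature) after a 17 hr compound exposure of wild-type HepG2 cells seeded at 2,000 per well and pre-incubated 5 hr.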
A short description of test [12]: Caspase-3/7 induction in CHO-K1 cells by small molecules, qHTS cell viability counter screen (AID 1346979). Note: nearly all actives have a fitted effect of over 35% in size. An outline of the steps: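 Wild-type CHO-K1 cells were seeded at 1,500 per well, rested 5hr at 37 C, then exposed to compounds in DMSO. After 16hr, CellTiter-Fluor reagent was added and fluorescence read 1hr later as the viability measure.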
The nature of test [13]: Caspase-3/7 induction in CHO-K1 cells by small molecules, qHTS assay (AID 1346980). Note: nearly all actives have a fitted effect of over 15% in size. The method in brief: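 Luminescent Caspase-Glo 3/7 read (30min, room temperature) quantified apoptosis induction. Cells were wild-type CHO-K1, treated with compound for 17hr at 37 C and 5% CO2.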
The nature of test [14]: Caspase-3/7 induction in HepG2 cells by small molecules, qHTS cell viability counter screen (AID 1346981). Note: series mostly up to about 92 µM; nearly all actives have a fitted effect of over 30% in size. An outline of the steps:
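Fluorescence read-out of live-cell protease activity (CellTiter-Fluor) after 1 hr with reagent. This was measured in the same wells as the caspase-3/7 luminescence, on HepG2 cells exposed to DMSO-dissolved compounds for 16 hr at 37 C.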

The target of test [15] is Nuclear receptor subfamily 1 group I member 2 (Homo sapiens) (UniProt O75469). Briefly: Human pregnane X receptor (PXR) small molecule agonists, qHTS assay (AID 1346982). Note: nearly all actives have a fitted effect of over 35% in size. Note: potency is the fitted concentration of half-maximal effect. An outline of the steps: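 HepG2 PXR-Luc reporter line, 5% charcoal-stripped FBS; 5 hr pre-incubation, compound (DMSO) 24 hr at 37 C/5% CO2; ONE-Glo 30 min RT; luminescence read-out.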
A short description of test [16]: qHTS assay to identify small molecule agonists of the estrogen receptor alpha (ER-alpha) signaling pathway in the presence of an antagonist - cell viability counter screen (AID 1259386).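 Note: series mostly up to about 92 µM; cells exposed to compounds for 22 h at 37 °C before the viability read; nearly all actives have a fitted effect of over 30% in size.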 The method in brief:
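Read-out: CellTiter-Fluor fluorescence after 1hr reagent incubation, measured in the same wells as the luciferase readout. VM7Luc4E2 cells were exposed to 15 compound concentrations with 10.0nM ICI-182,780 for 22hr at 37C.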

The target of test [17] is Nuclear receptor subfamily 1 group I member 2 (Rattus norvegicus) (UniProt Q9R1A7). Briefly: Rat pregnane X receptor (rPXR) activation by small molecules, qHTS assay (AID 1346983). Note: nearly all actives have a fitted effect of over 20% in size. Particulars: rPXR luciferase reporter cells, One-Glo luminescence, 24 h; stronger effect = higher value. The method in brief:
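Luminescent readout (One-Glo luciferase, 30 min room temperature) followed 24 hr compound treatment at 37 C of rPXR cells plated 2,000 per well and preincubated 5hr; qHTS format with compounds delivered in DMSO.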

Test [18] addresses Nuclear receptor subfamily 1 group I member 2 (Homo sapiens) (UniProt O75469). As to the kind of experiment: CYP3A4 induction through human pregnane X receptor (PXR) by small molecules, qHTS assay (AID 1346984). Note: nearly all actives have a fitted effect of over 40% in size. Note: potency is the fitted concentration of half-maximal effect. An outline of the steps:
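HepG2-derived DPX-2 line carrying PXR plus a CYP3A4-promoter luciferase reporter; cells plated 5 hr, compound-exposed 24 hr at 37C. CYP3A4 activity probed with 3uM (final) Luciferin-IPA for 3hr, then luciferase read after One-Glo.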

For test [19] the target is unchanged. As to the kind of experiment: Human pregnane X receptor (PXR) activation by small molecules, qHTS assay (AID 1346985). Note: nearly all actives have a fitted effect of over 40% in size. An outline of the steps: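 DPX-2 cells (HepG2 co-transfected with a PXR response element and a CYP3A4-promoter luciferase construct) were seeded at 2,000 per well, rested 5 hr at 37C, then exposed to DMSO-dissolved compounds for 24 hr. Activation was read as luciferase luminescence.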

In test [20] the target is Cytochrome P450 2D6 (Homo sapiens) (UniProt P10635). As to the kind of experiment: Cytochrome P450 Family 2 Subfamily D Member 6 (CYP2D6) small molecule antagonists: luciferase reporter qHTS assay (AID 1671196). Note: nearly all actives have a fitted effect of over 50% in size. Note: potency is the fitted concentration of half-maximal effect. The method in brief: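 Luminogenic proluciferin substrate, CYP2D6 enzyme; 10 min RT preincubation with compound, NADPH regeneration system added, 1 h RT. Stop/detection reagent, 20 min RT, luminescence read (RLU). Signal proportional to CYP activity.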
(A reporter such as luciferase makes a cellular process visible.)

Several values for one entry are separate records, joined by “and”; a condition that tells them apart may be missing. Equal values may be shown once. Records with an inconclusive call do not appear. Where a structure was tested more than once in an assay, its records may differ in their call. Activity calls are given as the source filed them. Unless noted, calls come from the whole dose curve; as a rule, active = well fitted curve in the direction sought with a large enough effect in the repeat runs; inconclusive = weak or mixed curves; inactive = no such curve, though single readings can be large; an effect the other way counts as inactive or inconclusive.
% is set by controls: 0 for no effect and ±100 for the full control effect.

Progesterone receptor (Homo sapiens), sequence (P06401 whole entry, looked up): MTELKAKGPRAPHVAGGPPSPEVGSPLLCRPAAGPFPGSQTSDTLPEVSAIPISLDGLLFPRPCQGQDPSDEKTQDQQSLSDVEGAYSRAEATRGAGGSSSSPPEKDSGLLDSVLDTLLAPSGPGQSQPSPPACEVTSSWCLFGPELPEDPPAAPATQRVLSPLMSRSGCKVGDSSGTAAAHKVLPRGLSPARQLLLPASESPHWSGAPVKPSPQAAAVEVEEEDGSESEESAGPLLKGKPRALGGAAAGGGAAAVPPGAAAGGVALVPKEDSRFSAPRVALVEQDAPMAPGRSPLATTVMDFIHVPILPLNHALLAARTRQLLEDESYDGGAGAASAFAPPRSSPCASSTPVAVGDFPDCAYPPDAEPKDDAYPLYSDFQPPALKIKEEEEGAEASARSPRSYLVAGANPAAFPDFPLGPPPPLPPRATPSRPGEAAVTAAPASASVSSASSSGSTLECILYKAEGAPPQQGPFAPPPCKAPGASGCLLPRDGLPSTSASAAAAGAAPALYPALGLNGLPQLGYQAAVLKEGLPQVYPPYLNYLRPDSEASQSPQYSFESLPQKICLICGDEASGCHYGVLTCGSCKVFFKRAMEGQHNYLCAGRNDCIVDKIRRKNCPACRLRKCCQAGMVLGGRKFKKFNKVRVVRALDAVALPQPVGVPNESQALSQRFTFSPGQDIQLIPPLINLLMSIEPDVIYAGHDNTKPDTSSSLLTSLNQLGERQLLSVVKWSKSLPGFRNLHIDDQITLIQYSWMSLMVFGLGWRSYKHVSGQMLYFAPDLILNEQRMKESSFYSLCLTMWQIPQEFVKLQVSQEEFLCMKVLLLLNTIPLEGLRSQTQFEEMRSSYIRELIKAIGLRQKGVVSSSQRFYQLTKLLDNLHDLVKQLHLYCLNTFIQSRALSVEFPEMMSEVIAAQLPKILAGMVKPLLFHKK
Thyrotropin-releasing hormone receptor (Homo sapiens), sequence (P34981 whole entry, looked up): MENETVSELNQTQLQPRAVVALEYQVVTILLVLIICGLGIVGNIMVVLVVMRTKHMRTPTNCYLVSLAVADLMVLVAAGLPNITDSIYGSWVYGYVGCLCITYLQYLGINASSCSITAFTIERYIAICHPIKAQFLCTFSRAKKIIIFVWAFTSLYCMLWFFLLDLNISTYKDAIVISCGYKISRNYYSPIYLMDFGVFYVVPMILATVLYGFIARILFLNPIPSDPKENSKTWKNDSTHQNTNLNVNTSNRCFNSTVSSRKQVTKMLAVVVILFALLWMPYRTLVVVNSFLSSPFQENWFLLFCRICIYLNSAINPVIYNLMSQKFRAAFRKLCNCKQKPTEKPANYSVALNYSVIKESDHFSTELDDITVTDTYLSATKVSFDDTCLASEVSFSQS
Nuclear receptor subfamily 1 group I member 2 (Rattus norvegicus), sequence (Q9R1A7 whole entry, looked up): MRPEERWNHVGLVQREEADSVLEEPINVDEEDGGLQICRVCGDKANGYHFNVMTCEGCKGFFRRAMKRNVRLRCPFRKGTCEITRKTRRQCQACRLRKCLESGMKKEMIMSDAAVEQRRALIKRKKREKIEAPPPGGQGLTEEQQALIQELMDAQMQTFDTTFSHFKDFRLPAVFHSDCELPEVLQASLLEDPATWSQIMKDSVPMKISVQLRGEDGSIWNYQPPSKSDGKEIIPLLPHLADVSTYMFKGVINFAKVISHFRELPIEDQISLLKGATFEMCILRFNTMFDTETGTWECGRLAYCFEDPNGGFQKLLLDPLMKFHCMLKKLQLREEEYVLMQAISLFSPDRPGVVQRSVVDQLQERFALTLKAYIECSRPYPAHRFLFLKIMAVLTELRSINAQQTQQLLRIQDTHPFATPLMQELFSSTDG
Nuclear receptor subfamily 1 group I member 2 (Homo sapiens), sequence (O75469 whole entry, looked up): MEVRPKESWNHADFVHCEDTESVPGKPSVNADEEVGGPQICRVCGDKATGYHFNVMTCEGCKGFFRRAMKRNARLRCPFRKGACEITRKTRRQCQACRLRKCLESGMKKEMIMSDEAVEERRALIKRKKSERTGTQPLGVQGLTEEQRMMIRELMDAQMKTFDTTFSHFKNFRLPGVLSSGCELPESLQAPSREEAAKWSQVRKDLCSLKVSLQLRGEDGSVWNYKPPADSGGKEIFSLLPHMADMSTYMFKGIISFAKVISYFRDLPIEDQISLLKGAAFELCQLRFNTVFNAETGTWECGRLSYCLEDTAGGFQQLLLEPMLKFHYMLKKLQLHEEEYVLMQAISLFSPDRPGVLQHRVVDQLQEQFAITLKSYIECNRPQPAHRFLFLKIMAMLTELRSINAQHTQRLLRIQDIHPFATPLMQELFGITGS
Cytochrome P450 2D6 (Homo sapiens), sequence (P10635 whole entry, looked up): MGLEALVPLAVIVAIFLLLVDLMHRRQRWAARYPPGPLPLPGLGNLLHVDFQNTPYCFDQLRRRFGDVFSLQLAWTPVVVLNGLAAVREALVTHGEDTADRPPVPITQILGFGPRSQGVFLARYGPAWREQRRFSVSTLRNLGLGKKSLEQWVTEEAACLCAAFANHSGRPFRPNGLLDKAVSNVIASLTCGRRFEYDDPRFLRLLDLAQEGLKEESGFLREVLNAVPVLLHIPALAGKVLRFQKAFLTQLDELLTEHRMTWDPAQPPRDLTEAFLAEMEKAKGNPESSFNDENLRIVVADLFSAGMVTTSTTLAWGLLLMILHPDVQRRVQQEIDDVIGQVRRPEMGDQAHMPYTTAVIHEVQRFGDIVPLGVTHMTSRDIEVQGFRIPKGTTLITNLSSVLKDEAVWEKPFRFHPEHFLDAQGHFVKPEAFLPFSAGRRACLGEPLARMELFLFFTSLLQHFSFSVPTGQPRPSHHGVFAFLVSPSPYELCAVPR

With `c1ccc(Oc2ccccc2)cc1`, the Potency result in test [1], in test [2], in test [10], in test [11], in test [12] and in test [14] was “inactive” throughout. The Potency result in test [15] is “inactive”. Also, the compound was called inactive in test [3], in test [4], in test [5], in test [6], in test [7] and in test [8]. For the same compound, the compound was called inactive in [9] and in test [13].
As to `O=C1C(c2[nH]c3ccccc3c2O)=Nc2ccccc21`, the Potency result in [16], in [1], in test [10], in test [12], in test [14] and in test [15] was “inactive” in each case. For the same compound, the Potency entry in test [20] is “inactive”. In addition, the outcome in test [5], in test [6], in test [7], in test [8], in [9] and in test [13] was inactive. Further, in test [19], the call was inactive. For the same compound, in test [17], the max activation was 3.64% (inactive). Further, the Potency in [18] is 0.891 µM (active).
As for `CC(=O)CCC=C(C)C`, the Potency result in test [16], in [1], in test [10], in [11], in test [12] and in test [14] was “inactive” in each case. Besides, the Potency entry in test [20] was “inactive”. For the same compound, the outcome in test [3], in test [5], in test [7], in test [8], in test [9] and in [13] was inactive.
With `Nc1ccc(Cl)c(N)c1`, the Potency result in [16], in test [1], in test [10], in test [11], in test [12] and in [14] was “inactive” in each case. Further, the Potency entry in test [20] is “inactive”. Besides, the compound was classed as inactive in [3], in test [4], in [5], in test [7] and in test [13]. The Potency in test [15] was 61.3 µM (active).
As for `O=C(O)c1ccc(S(=O)(=O)N(Cl)Cl)cc1`, the Potency entry in [16], in test [1], in test [2], in test [10], in test [11] and in [12] was “inactive” each time. The Potency result in [14], in test [15] and in [18] was “inactive” each time. Also, the result in test [5], in test [6], in [7], in [8], in test [9] and in [13] was inactive. Also, the outcome in test [19] was inactive. The max activation in test [17] is 4.13% (inactive). Also, the Potency in [20] was 35.8 µM (active) and inactive.
On to `CNC(=O)Oc1ccc2c(c1)[C@]1(C)CCN(C)[C@@H]1N2C`, for which the Potency entry in test [1], in test [2], in [10], in [11], in [12] and in [14] was “inactive” throughout. The Potency result in [18] is “inactive”. Moreover, the result in test [3], in [4], in [5], in [6], in test [7] and in [8] was inactive. The compound was classed as inactive in test [9], in test [13] and in [19]. Further, in test [17], the max activation was -1.54% (inactive). Moreover, the Potency in [20] is 564 nM (active) and 977 nM (active).
`CC(=O)OC1CC(C)OC(C)O1` (configuration not stated): the Potency entry in test [16], in test [1], in [10], in [11], in test [12] and in [14] was “inactive” in each case. Also, the Potency result in [15] and in [20] was “inactive” throughout. The compound was classed as inactive in [5], in [7], in test [8], in test [9] and in [13].
In the case of `CCCCCCO`, the Potency entry in test [16], in [1], in [10], in test [11], in test [12] and in test [14] was “inactive” each time. Moreover, the Potency result in test [20] is “inactive”. In addition, the compound was classed as inactive in test [3], in [5], in [6], in test [7], in [9] and in test [13].
On to `NC(=S)NNC(N)=S`, for which the Potency entry in [16], in test [1], in [2], in [10], in test [11] and in [12] was “inactive” in each case. For the same compound, the Potency entry in [15] and in [20] was “inactive” in each case. Moreover, the compound was classed as inactive in [5], in [6], in test [7], in [9] and in test [13].
